# Laboratory results reported in the supplement of paper PMC12669032.
# A number with no mark means an inactive call.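 The calls were made as follows: active = AUC reduced over 20% with Padj below 0.05 in at least 2 of 3 replicates; inactive = otherwise.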
# System: Akkermansia muciniphila
# Assay: growth AUC relative to DMSO control (median of replicates) (fraction); higher = more growth (less inhibition), active = hit call of the paper
# Conditions: 20 µM; 24 h
# Summary of the method: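 Area under the growth curve was normalised to the plate median of solvent-only wells, except on the industrial chemical plate, where row and column medians were used. Curves came from gut bacterial monocultures grown anaerobically at 37 °C in mGAM with 20 µM compound (1% DMSO), starting at OD600 0.05 and read at OD600 every hour for 24 h. The minimum OD of each curve was set to 0, and values are medians of three biological replicates grown on separate days.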
row,SMILES,growth AUC
1,COP(N)(=O)SC (stereo not given),1.22
2,COc1cc(OC)n2nc(S(=O)(=O)Nc3c(Cl)ccc(C)c3Cl)nc2n1,1.05
3,CC(C)N(C(=O)SCC(Cl)=C(Cl)Cl)C(C)C,1.26
4,O=S(=O)(c1ccc(O)cc1)c1ccc(O)cc1,0.921
5,CN(C)NC(=O)CCC(=O)O,0.948
6,CCN(CC)c1nc(C)cc(OP(=S)(OC)OC)n1,0.948
7,Clc1cccc(Cl)c1Cl,0.898
8,CCN(CC)C(=S)[S-].O.O.O.[Na+],0.862
9,C#CCC1=C(C)C(OC(=O)C2C(C=C(C)C)C2(C)C)CC1=O (stereo not given),1.05
10,CCOc1ccccc1OS(=O)(=O)NC(=O)Nc1nc(OC)cc(OC)n1,1.02
11,CNC(=O)Oc1cc(C)cc(C(C)C)c1,0.995
12,CCCCN(CC)c1c([N+](=O)[O-])cc(C(F)(F)F)cc1[N+](=O)[O-],0.993
13,O=C(O)CCl,0.94
14,CC[C@H](C)[C@H]1O[C@]2(C=C[C@@H]1C)C[C@@H]1C[C@@H](C/C=C(\C)[C@@H](O[C@H]3C[C@H](OC)[C@@H](O[C@H]4C[C@H](OC)[C@@H](NC)[C@H](C)O4)[C@H](C)O3)[C@@H](C)/C=C/C=C3\CO[C@@H]4[C@H](O)C(C)=C[C@@H](C(=O)O1)[C@]34O)O2.O=C(O)c1ccccc1,1.08
15,CON(C)C(=O)Nc1ccc(Cl)c(Cl)c1,0.949
